Source: the supplement of paper PMC8387472

The targets below were run with CCN1CCN(CC(=O)Nc2ccc(-c3cccc4c(=O)cc(N5CCOCC5)oc34)c3sc4ccccc4c23)CC1 (assay: fraction of 1-bp insertions among edited reads; higher = more 1-bp insertion outcomes). Details: mESC; 2uM; 72 h treatment, harvest day 5.

Target | fraction of 1-bp insertions among edited reads
29.0 (DMSO control at this site: 1-bp insertion 0.084, MH deletion 0.745, edited 0.133) TTGATGAACTTCCTCTTCTTCTCATGTCTCCGGTCTCCGGTAGGCCACGTGCATGGCCACT | 0.0366
17.0 (DMSO control at this site: 1-bp insertion 0.112, MH deletion 0.348, edited 0.058) CCATAGCGCGATAAATATGACGGCTCATCCTGTATGACGGCTCATCCTGTATCAACTGTCC | 0.0756
45.0 (DMSO control at this site: 1-bp insertion 0.017, MH deletion 0.666, edited 0.101) TTACACAGCATGAACTGCTAGGTGATGATGTCAGATTCGGTTTTACTAACTTCTCCAAAAA | 0.016
30.0 (DMSO control at this site: 1-bp insertion 0.074, MH deletion 0.67, edited 0.142) GAGCTGGCATGAGTATTTGTGCCACATGGCTCCCACATGGCTCCACATGCAAGTTTGAAAC | 0.036
44.0 (DMSO control at this site: 1-bp insertion 0.181, MH deletion 0.512, edited 0.123) ACACATACCTTCTTCGAGGCAGCCAGCATGATGAGACAGGTCTCCCACAAACACATCGTGT | 0.0636
20.0 (DMSO control at this site: 1-bp insertion 0.349, MH deletion 0.138, edited 0.084) TACAGGTGTAGACTGGTTACGTGGCTGCGGAATTGACTGGTTACGTGGCTGCGGAATTTTG | 0.0738
43.0 (DMSO control at this site: 1-bp insertion 0.134, MH deletion 0.714, edited 0.104) AGTTTAACTTACTCCGGCCAAAAAAGAACTGCACCTCTGGAGCGGGTTAGTGGTGGTGGTA | 0.0439
33.0 (DMSO control at this site: 1-bp insertion 0.008, MH deletion 0.771, edited 0.112) CATTAAGAGCAGCTGCCGGCCCCCAAGTGGACAGAGCTGGCCCTGCTGATTCAACAGTGCA | 0.018
